Assay [1] relates to PRMT1 (protein arginine N-methyltransferase 1). The experiment in a line: PRMT1 binders on small-molecule microarrays, primary screen, biochemical, small-molecule microarray, 635 nm fluorescence (AID 1088).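 Further: binding of Prmt1 protein to compounds spotted on small-molecule microarray slides.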 Conditions: small-molecule microarray binding, higher = more signal.
Assay [2] is described as follows: yeast growth modulation, basal conditions, primary screen, YJM789 clinical isolate, OD600, 24 h (AID 1089).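 Further: growth of clinical yeast isolate S. cerevisiae YJM 789 seeded 1000 cells per well; test concentration not given here.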 Particulars: S. cerevisiae YJM789 growth, higher = more signal, called active from +8 up or from −8 down.
The nature of assay [3]: fission yeast growth modulation, primary screen, strain 972, OD600, 24 h, no modulator (AID 1090).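 Further: basal condition with compound alone and no growth modifier present; test concentration not given here.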 Conditions: S. pombe 972 growth, higher = more signal, called active from +8 up or from −8 down.
A short description of assay [4]: S. cerevisiae growth modulation with rapamycin, primary screen, strain BY4716, OD600, 96 h (AID 1091). Further: test concentration not given here. Conditions: higher = more signal, called active from +8 up or from −8 down.
Assay [5] concerns the target Torsin-1A-interacting protein 2 (Homo sapiens) (UniProt Q8NFQ8). The experiment in a line: LULL1 binders on small-molecule microarray, primary screen, cell lysate, human LULL1 lysate, 635/667 nm fluorescence (AID 1092).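 Further: probe is lysate of COS7 cells overexpressing human LULL1; score merges per-feature 667 nm fluorescence with signal-to-noise.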 Conditions: hLULL1 lysate binding, 635 nm fluorescence, higher = more signal.
Assay [6] is described as follows: E. coli growth modulation, two-sided OD650, primary screen, E. coli filamentation project, strain DRC41, 24 h (AID 1093).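 Further: MC1000 strain lacking acrAB efflux and sulA so SOS filamentation is blocked; test concentration not given here.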 Conditions: OD650, 24 h, higher = more signal, called active from +8 up or from −8 down.
A short description of assay [7]: small-molecule microarray binders of probe aLefty2, primary screen, biochemical, biotinylated probe, 635/667 nm fluorescence (AID 1094).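 Further: score merges spot fluorescence near 667 nm with spot signal-to-noise ratio.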 Conditions: higher = more signal.
Assay [8] has as its system Noggin (protein binding on small-molecule microarray). The experiment in a line: Noggin binders on small-molecule microarray, primary screen, biochemical, 635/667 nm fluorescence (AID 1095).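 Further: score merges 667 nm feature fluorescence with signal to noise over triplicate slides.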 Conditions: 635 nm fluorescence, higher = more signal.
In assay [9] the target is Neurogenic locus notch homolog protein 3 (Homo sapiens) (UniProt Q9UM47). The experiment in a line: NOTCH3 binders on small-molecule microarray, primary screen, biochemical, 635/667 nm fluorescence (AID 1096). Particulars: NOTCH3 binding, 635 nm fluorescence, higher = more signal.
Chain of Neurogenic locus notch homolog protein 3 (Homo sapiens) (Q9UM47 whole entry, looked up): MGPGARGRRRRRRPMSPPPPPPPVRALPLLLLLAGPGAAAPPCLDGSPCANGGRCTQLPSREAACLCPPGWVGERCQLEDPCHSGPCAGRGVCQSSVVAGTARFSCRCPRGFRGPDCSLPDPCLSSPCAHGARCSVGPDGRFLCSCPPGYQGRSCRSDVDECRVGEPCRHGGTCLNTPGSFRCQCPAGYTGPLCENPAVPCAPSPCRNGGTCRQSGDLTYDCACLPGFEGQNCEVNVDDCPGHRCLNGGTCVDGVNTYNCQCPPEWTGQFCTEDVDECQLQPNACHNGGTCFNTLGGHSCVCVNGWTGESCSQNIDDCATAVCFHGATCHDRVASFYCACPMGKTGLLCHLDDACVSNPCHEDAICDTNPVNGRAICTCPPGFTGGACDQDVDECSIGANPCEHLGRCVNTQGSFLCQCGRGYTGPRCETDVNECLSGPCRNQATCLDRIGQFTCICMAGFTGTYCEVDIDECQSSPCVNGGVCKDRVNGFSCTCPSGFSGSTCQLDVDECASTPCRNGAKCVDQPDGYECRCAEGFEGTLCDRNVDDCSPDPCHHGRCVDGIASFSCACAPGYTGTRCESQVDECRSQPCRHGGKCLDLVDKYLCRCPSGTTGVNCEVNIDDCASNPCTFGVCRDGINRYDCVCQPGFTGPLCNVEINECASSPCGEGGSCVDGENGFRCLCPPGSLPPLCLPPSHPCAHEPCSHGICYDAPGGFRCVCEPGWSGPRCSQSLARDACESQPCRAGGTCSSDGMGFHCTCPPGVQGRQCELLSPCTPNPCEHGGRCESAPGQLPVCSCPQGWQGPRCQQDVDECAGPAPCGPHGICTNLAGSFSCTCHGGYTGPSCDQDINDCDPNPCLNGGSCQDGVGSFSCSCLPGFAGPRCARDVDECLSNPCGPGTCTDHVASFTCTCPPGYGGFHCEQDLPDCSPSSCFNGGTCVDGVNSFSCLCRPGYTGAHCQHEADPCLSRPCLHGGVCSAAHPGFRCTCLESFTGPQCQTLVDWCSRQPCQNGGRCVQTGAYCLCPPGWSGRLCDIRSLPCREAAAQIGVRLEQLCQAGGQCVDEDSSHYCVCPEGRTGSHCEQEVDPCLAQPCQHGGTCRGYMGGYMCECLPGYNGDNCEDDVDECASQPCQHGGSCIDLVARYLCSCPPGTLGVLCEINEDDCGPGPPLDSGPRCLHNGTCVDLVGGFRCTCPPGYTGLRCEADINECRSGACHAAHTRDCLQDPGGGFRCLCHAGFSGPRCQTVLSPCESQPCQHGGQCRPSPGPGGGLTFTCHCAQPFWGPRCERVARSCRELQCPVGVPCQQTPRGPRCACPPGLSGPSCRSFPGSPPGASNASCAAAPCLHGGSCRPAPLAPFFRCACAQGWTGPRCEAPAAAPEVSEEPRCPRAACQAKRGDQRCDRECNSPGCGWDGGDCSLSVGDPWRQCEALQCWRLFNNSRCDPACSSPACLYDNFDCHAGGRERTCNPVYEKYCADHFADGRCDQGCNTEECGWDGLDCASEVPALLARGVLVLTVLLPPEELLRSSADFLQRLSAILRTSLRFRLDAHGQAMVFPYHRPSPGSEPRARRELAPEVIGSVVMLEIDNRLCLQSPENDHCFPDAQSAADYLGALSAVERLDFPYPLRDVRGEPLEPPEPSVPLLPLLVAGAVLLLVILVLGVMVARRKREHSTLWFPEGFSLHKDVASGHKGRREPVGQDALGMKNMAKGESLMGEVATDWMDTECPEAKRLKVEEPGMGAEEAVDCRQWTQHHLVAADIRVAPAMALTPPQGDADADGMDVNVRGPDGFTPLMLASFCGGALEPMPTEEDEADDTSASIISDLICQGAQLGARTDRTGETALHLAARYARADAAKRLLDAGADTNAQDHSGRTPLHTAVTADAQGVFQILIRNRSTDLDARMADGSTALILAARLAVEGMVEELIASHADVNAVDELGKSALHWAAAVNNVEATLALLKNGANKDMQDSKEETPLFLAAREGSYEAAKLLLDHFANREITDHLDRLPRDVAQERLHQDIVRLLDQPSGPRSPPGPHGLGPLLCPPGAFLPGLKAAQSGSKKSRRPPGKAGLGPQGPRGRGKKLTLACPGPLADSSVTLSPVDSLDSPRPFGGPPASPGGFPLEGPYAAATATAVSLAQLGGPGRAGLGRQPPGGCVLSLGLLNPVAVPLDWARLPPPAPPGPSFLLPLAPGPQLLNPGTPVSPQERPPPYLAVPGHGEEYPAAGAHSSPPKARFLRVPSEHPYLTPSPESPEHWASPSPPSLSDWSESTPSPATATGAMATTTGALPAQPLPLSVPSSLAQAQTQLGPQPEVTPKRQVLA
Assay [10] is described as follows: small-molecule microarray binders of probe aEGFR, primary screen, biochemical, biotinylated probe, 635/667 nm fluorescence (AID 1097).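 Further: probe is a biotinylated anti-EGFR antibody binding compounds printed on slides; score combines fluorescence near 667 nm and signal to noise of each spot.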 Conditions: higher = more signal.
In assay [11] the test system is Plasmodium falciparum Sir2 (PF13_0152, Sir2A). The experiment in a line: pfSir2 binders on small-molecule microarrays, primary screen, biochemical, small-molecule microarray, 635 nm fluorescence (AID 1098).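 Further: score merges spot fluorescence intensity with its signal-to-noise ratio.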 Conditions: small-molecule microarray binding, fluorescence 635 nm; higher = more signal.
Assay [12] in a line: small-molecule microarray binders of probe aDKK1, primary screen, biochemical, biotinylated probe, 635/667 nm fluorescence (AID 1099).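 Further: score merges 667nm spot fluorescence with signal to noise across triplicate slides; reference of the scale not given here.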 Conditions: higher = more signal.
Assay [13] is described as follows: small-molecule microarray binders of probe aCHRDL2, primary screen, biochemical, biotinylated probe, 635/667 nm fluorescence (AID 1100). Particulars: higher = more signal.
Assay [14] can be described thus: splicing luciferase reporter signal modulators, primary screen, spliceosome inhibition project, cell-based, HEK293, splice +/- reporter (AID 1101).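 Further: HEK293 cells carrying a splicing-competent luciferase reporter gene; test concentration not given here.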 Particulars: luminescence, 24 h, higher = more signal, called active from +8 up or from −8 down.
Assay [15] concerns the target Fibroblast growth factor 10 (Homo sapiens) (UniProt O15520). The experiment in a line: FGF10 binders on small-molecule microarrays, primary screen, biochemical, small-molecule microarray, 635 nm fluorescence (AID 1102). Particulars: FGF10 binding, fluorescence 635 nm, higher = more signal.
Assay [16] has as its system glycogen synthase kinase-3 (GSK3A per assay name; protocol says GSK3B). The experiment in a line: GSK3 binders on small-molecule microarrays, primary screen, biochemical, small-molecule microarray, 635 nm fluorescence, GSK3A (AID 1103). Further: the record names both GSK3A and GSK3B. Conditions: small-molecule microarray binding, fluorescence 635 nm; higher = more signal.
Assay [17] concerns the target Epidermal growth factor receptor (Homo sapiens) (UniProt P00533). The experiment in a line: EGFR binders on small-molecule microarrays, primary screen, biochemical, small-molecule microarray, 635 nm fluorescence (AID 1104).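 Further: score merges 667 nm emission intensity with spot signal to noise over triplicate slides.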 Particulars: EGFR binding, higher = more signal.
Assay [18] deals with Follistatin-related protein 3 (Homo sapiens) (UniProt O95633). The experiment in a line: FSTL3 binders on small-molecule microarrays, primary screen, biochemical, small-molecule microarray, 635 nm fluorescence (AID 1105).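 Further: score merges emission near 667 nm and signal to noise per printed spot across three slides.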 Conditions: FSTL3 binding, higher = more signal.
Chain of Follistatin-related protein 3 (Homo sapiens) (O95633 whole entry, looked up): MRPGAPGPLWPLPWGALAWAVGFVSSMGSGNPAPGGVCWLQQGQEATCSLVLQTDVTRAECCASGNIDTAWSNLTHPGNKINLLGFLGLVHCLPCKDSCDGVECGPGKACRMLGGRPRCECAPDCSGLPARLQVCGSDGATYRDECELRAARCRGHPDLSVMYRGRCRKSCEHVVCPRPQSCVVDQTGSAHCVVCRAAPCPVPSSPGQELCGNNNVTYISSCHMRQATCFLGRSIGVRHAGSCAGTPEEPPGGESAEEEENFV
Assay [19] has as its target Dickkopf-related protein 1 (Homo sapiens) (UniProt O94907). The experiment in a line: DKK1 binders on small-molecule microarrays, primary screen, biochemical, small-molecule microarray, 635 nm fluorescence scan (AID 1106).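 Further: score merges emission near 667 nm with signal to noise over three replicate slides.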 Particulars: DKK1 binding, higher = more signal.
Assay [20] relates to Inhibin beta A chain (activin A). The experiment in a line: INHBA (activin A) binders on microarrays, primary screen, biochemical, small-molecule microarray, 635 nm fluorescence scan (AID 1107).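 Further: mouse activin A protein probed at 4.33 µg/mL on printed slides; score merges bound-protein fluorescence near 667 nm with spot signal-to-noise.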 Particulars: small-molecule microarray binding, higher = more signal.

The source made the active and inactive calls.

Chain of Dickkopf-related protein 1 (Homo sapiens) (O94907 whole entry, looked up): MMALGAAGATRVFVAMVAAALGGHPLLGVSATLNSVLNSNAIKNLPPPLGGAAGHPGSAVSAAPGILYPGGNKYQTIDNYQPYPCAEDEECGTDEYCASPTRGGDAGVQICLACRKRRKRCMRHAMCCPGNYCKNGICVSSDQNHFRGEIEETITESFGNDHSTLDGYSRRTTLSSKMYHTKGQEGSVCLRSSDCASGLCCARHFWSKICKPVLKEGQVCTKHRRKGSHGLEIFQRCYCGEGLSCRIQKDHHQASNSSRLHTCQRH
Chain of Fibroblast growth factor 10 (Homo sapiens) (O15520 whole entry, looked up): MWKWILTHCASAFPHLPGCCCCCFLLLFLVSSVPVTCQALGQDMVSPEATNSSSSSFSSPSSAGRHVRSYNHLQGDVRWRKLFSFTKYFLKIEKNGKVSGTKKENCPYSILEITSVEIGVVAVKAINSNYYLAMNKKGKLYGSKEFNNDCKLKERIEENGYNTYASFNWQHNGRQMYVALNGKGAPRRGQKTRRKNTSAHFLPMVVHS
Chain of Torsin-1A-interacting protein 2 (Homo sapiens) (Q8NFQ8 whole entry, looked up): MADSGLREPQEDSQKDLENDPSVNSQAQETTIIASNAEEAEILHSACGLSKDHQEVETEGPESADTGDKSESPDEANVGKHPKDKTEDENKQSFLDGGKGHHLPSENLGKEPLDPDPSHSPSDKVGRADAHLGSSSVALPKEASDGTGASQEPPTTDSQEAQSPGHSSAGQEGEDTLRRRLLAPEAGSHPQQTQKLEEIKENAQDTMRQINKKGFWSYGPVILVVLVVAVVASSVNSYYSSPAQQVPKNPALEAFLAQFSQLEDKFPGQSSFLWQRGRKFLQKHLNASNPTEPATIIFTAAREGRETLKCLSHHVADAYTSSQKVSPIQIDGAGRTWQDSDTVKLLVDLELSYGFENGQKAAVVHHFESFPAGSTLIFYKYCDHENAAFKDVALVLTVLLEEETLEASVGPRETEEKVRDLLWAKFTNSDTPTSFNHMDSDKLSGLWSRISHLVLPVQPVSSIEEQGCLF
Chain of Epidermal growth factor receptor (Homo sapiens) (P00533 whole entry, looked up): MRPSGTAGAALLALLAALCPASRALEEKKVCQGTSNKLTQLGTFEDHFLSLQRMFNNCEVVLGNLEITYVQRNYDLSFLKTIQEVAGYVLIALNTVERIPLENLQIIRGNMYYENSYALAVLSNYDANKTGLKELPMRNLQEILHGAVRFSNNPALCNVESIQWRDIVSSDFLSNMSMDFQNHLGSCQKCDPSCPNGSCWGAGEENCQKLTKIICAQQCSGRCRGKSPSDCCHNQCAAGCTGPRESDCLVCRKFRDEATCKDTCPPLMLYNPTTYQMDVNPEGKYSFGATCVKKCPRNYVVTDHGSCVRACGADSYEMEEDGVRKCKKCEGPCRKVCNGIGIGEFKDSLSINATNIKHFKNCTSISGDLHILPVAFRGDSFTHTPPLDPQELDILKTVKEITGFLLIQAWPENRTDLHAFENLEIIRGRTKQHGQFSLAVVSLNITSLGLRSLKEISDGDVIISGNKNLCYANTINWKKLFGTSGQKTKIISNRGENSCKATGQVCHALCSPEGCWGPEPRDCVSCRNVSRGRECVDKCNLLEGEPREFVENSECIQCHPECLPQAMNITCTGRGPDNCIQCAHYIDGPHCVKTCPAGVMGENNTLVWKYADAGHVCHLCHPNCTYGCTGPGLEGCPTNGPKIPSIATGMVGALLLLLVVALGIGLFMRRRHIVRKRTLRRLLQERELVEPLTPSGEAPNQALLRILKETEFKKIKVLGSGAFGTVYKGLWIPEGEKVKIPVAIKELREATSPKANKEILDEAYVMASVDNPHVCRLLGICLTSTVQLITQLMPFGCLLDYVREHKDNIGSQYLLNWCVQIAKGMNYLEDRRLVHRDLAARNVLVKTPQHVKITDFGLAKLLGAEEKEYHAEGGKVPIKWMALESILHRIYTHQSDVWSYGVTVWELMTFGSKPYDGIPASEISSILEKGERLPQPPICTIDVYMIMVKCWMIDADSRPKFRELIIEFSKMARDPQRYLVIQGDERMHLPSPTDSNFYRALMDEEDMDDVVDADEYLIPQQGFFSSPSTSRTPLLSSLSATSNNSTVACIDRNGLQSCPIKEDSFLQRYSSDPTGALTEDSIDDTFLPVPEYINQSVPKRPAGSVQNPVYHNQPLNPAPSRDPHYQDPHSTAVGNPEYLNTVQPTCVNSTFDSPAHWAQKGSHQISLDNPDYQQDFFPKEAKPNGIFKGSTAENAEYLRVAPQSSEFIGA

On to `CN(C)CCCC[C@@H]1NC(=O)[C@@H]2C[C@H](C(=O)NCCCCCN)[C@H](c3ccc(O)cc3)N2C1=O`, for which the composite z-score was 0.255 in assay [1]; 2.6 in assay [5]; -0.0862 in assay [7]; -0.668 in assay [8]; -0.0504 in [9]; -0.075 in assay [10]. Besides, the composite z-score in assay [11] was 0.016; in assay [12] it was 0.442; in [13], 0.916; in [15], -0.008; in assay [16], 0.31; in assay [17] it was -0.912. In addition, the composite z-score in assay [18] was -1.25; in assay [19] it was -0.722; in [20], -0.273. Moreover, the z-score in [2] is 0.212 (inactive); in assay [3], -0.977 (inactive); in assay [4] it was 0.213 (inactive); in assay [6], 0.0706 (inactive); in assay [14] it was -0.159 (inactive).
On to `CCOC(=O)C[C@H]1[C@H](OC(=O)c2cc3ccccc3oc2=O)[C@@H](NC(=O)c2ccc3ccccc3c2)c2cc(OCCCO)ccc2N1C(=O)c1ccccc1`, for which the composite z-score in assay [1] was 1.13; in [5], 1.6; in assay [7], -0.139; in assay [8] it was 0.798; in assay [9], 0.983; in [10] it was -0.0829. Also, the composite z-score is 1.38 in assay [11]; -0.151 in [12]; -0.413 in assay [13]; 1.41 in [15]; 0.939 in assay [16]; 0.348 in assay [17]. Also, the composite z-score in assay [18] was found to be 0.906; in assay [19] it was 0.486; in [20] it was 0.447. Also, the z-score was -0.087 (inactive) in assay [2]; -1.05 (inactive) in [3]; 0.41 (inactive) in assay [4]; 1.06 (inactive) in assay [6]; -1.28 (inactive) in [14].
Take `C=C(C)[C@@H]1CC=C(C(O)C2C=CC3C(=O)N(Cc4ccccc4)C(=O)C3N2n2cnnc2)CC1` (stereo not given in full): the composite z-score in [1] is -0.0461; in assay [5], 1.3; in assay [7] it was 0.0864; in [8], -0.305; in assay [9], -0.191; in [10] it was -0.161. The composite z-score was 0.827 in assay [11]; 0.546 in [12]; 1.11 in [13]; -0.394 in [15]; -0.724 in assay [16]; -0.608 in assay [17]. Moreover, the results for the composite z-score in [18], in assay [19] and in assay [20] were -0.739, -0.665 and 1.34, respectively. Moreover, the z-score is -0.542 (inactive) in assay [2]; 0.312 (inactive) in [3]; 0.112 (inactive) in assay [4]; -0.0792 (inactive) in assay [6]; -0.925 (inactive) in assay [14].
Consider `COC(=O)c1nc2oc1CC[C@@H](CO)NC(=O)N(C)Cc1cn(nn1)C[C@H](Cc1ccccc1)NC2=O`, for which the composite z-score was 0.594 in assay [1]; 2.59 in [5]; -0.139 in assay [7]; 1.04 in [8]; 0.175 in assay [9]; -0.181 in [10]. For the same molecule, the composite z-score in assay [11] was 0.68; in [12], -0.268; in assay [13], 0.269; in assay [15], 0.133; in assay [16] it was -0.587; in assay [17] it was -0.647. Further, the composite z-score in assay [18] is -0.221; in assay [19], -0.4; in assay [20], 0.697. For the same molecule, the z-score in assay [2] was 0.654 (inactive); in [3], -3.35 (inactive); in [4], -0.858 (inactive); in assay [6], 2.05 (inactive); in assay [14], -0.275 (inactive).
On to `O=C1O[C@@H](c2ccccc2)[C@@H](c2ccccc2)N2[C@@H](c3ccc(O)cc3)[C@]3(C(=O)Nc4ccc(C#CCCO)cc43)[C@@H](C(=O)N3CCCCCCC3)[C@H]12`, for which the composite z-score was 1.55 in [1]; 3.5 in assay [5]; 1.26 in assay [7]; 1.48 in assay [8]; 0.939 in assay [9]; 0.079 in assay [10]. Further, the composite z-score in assay [11] was 1.83; in assay [12] it was 1.7; in assay [13] it was 1.07; in [15], 0.837; in [16], 0.78; in [17], 0.201. Besides, the composite z-score in assay [18] was 1.43; in assay [19], 0.843; in assay [20], 1.67. Further, the z-score is 0.36 (inactive) in [2]; 0.67 (inactive) in assay [3]; 1.51 (inactive) in assay [4]; -0.306 (inactive) in assay [6]; 0.62 (inactive) in assay [14].

These data come from PubChem BioAssay.
